Measured values published in ChEMBL document CHEMBL1961873, “Compounds: GSK PKIS; Assays: Nanosyn kinase panel” (2012).

Key:
[1] = target: T1, Muscle, skeletal receptor tyrosine-protein kinase (Homo sapiens) (UniProt O15146); conditions: at 1 µM;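 note: reported value is the mean percent inhibition of MuSK kinase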
T1 sequence (whole entry): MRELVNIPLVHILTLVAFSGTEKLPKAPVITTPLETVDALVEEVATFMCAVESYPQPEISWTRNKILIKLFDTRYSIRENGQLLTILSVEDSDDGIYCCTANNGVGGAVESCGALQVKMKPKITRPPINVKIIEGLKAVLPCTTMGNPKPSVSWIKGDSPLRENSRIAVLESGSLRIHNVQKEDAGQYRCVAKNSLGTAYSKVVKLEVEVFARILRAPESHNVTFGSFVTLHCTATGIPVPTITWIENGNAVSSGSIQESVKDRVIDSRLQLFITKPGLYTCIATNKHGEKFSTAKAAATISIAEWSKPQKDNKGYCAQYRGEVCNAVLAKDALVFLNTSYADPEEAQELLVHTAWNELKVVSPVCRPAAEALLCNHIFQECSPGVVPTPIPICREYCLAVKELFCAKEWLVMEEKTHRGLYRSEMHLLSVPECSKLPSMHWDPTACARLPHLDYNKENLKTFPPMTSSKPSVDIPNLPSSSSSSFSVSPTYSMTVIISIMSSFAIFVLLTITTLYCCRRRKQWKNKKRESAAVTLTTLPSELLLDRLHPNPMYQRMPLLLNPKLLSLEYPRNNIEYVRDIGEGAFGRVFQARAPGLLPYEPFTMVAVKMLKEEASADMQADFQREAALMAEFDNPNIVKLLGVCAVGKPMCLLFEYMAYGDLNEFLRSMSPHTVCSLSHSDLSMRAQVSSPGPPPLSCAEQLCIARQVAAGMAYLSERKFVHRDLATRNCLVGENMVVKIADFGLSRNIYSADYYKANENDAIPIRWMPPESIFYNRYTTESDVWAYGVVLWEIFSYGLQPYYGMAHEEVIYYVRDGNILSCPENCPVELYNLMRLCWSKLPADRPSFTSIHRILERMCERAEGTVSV

[2] = target: Platelet-derived growth factor receptor alpha (Homo sapiens) (UniProt P16234); conditions: at 0.1 µM
Chain of Platelet-derived growth factor receptor alpha (Homo sapiens) (P16234 whole entry): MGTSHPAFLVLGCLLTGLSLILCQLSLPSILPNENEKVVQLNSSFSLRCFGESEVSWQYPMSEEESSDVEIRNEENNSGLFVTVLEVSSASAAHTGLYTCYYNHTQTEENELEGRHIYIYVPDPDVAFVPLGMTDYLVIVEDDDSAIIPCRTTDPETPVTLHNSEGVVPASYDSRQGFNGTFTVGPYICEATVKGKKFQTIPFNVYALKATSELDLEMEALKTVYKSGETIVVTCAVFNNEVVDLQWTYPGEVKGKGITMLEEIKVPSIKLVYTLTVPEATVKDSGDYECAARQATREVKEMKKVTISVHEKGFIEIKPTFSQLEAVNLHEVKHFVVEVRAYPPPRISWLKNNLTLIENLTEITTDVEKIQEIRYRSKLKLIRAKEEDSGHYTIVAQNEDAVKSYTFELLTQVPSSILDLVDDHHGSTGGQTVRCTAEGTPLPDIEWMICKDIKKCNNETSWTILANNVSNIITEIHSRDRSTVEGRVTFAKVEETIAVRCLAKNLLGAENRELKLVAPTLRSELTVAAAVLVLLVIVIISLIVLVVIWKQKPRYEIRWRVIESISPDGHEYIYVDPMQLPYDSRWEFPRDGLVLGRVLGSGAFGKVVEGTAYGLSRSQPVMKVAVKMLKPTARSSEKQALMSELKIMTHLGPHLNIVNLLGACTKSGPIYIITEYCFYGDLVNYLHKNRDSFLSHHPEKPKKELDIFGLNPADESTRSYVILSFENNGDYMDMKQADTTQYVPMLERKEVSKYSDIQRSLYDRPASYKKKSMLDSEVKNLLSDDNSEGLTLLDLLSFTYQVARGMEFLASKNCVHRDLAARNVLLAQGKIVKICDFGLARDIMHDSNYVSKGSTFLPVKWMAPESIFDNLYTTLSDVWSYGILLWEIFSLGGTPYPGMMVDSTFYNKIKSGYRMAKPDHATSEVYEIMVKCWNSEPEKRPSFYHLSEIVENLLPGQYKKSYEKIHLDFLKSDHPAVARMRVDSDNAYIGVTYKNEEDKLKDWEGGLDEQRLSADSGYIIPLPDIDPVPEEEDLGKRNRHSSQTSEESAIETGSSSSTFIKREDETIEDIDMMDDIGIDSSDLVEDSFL

[3] = target: Platelet-derived growth factor receptor alpha (Homo sapiens) (UniProt P16234); conditions: at 1 µM
[4] = test system: Platelet-derived growth factor receptor alpha (Homo sapiens), P16234 [D842V]; conditions: at 0.1 µM
Chain of Platelet-derived growth factor receptor alpha (Homo sapiens), P16234 [D842V] (P16234 whole entry D842V): as the sequence (P16234 whole entry) above, with D842V counted along it

[5] = test system: Platelet-derived growth factor receptor alpha (Homo sapiens), P16234 [D842V]; conditions: at 1 µM
[6] = test system: Platelet-derived growth factor receptor alpha (Homo sapiens), P16234 [T674I]; conditions: at 0.1 µM
Chain of Platelet-derived growth factor receptor alpha (Homo sapiens), P16234 [T674I] (P16234 whole entry T674I): as the sequence (P16234 whole entry) above, with T674I counted along it

[7] = test system: Platelet-derived growth factor receptor alpha (Homo sapiens), P16234 [T674I]; conditions: at 1 µM
[8] = test system: Platelet-derived growth factor receptor alpha (Homo sapiens), P16234 [V561D]; conditions: at 0.1 µM
Chain of Platelet-derived growth factor receptor alpha (Homo sapiens), P16234 [V561D] (P16234 whole entry V561D): as the sequence (P16234 whole entry) above, with V561D counted along it

[9] = test system: Platelet-derived growth factor receptor alpha (Homo sapiens), P16234 [V561D]; conditions: at 1 µM
[10] = target: Platelet-derived growth factor receptor beta (Homo sapiens) (UniProt P09619); conditions: at 0.1 µM;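 note: reported value is the mean percent inhibition of the kinase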
Chain of Platelet-derived growth factor receptor beta (Homo sapiens) (P09619 whole entry): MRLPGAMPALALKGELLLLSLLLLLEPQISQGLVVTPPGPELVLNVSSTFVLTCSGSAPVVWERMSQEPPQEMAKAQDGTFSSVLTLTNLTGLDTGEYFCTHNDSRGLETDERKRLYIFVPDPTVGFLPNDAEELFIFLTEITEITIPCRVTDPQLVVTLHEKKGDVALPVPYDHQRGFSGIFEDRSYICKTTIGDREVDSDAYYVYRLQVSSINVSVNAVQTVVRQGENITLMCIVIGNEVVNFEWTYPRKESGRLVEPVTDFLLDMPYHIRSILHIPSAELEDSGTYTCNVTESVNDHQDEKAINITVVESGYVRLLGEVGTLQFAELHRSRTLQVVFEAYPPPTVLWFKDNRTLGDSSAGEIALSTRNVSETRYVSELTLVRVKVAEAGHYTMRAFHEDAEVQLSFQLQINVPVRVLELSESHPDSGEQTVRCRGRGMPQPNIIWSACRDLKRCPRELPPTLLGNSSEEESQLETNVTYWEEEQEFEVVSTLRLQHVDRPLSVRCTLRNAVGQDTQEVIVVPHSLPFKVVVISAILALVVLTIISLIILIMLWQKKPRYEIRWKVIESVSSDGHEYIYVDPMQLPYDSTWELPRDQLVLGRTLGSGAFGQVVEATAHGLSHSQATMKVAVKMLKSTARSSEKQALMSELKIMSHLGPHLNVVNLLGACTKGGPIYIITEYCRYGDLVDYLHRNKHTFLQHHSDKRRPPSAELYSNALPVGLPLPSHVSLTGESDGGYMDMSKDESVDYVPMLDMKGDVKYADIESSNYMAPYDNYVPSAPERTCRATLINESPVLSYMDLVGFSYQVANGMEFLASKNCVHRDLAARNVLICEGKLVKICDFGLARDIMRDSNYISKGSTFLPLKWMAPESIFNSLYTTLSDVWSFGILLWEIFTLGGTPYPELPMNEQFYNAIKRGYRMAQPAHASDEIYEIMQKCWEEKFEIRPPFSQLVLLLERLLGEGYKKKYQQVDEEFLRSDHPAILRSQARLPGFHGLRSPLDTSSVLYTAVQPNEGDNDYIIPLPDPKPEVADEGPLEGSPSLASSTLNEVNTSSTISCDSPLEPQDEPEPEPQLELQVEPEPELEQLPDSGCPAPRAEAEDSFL

SMILES | inhibition [1] [%] | inhibition [2] [%] | inhibition [3] [%] | inhibition [4] [%] | inhibition [5] [%] | inhibition [6] [%] | inhibition [7] [%] | inhibition [8] [%] | inhibition [9] [%] | inhibition [10] [%]
COc1cc2ncn(-c3cc(O[C@H](C)c4ccccc4Cl)c(C(N)=O)s3)c2cc1OC | 78.2 | 73.2 | 100 | 42.1 | 88.2 | 56.5 | 97.2 | 50.5 | 87.3 | 59.7
COc1ccccc1Nc1ncc(-c2ccccc2)o1 | 2.74 | 14.1 | 47.5 | 4.24 | 6.87 | 16.9 | 69.4 | 35.6 | 53.5 | 11.1
O=C1Nc2ccc(C(=O)c3ccco3)cc2C1=Cc1cc(Cl)c(O)c(Cl)c1 | 8.26 | 8.06 | 26 | 4.54 | 19.8 | 6.25 | 11.5 | 7.12 | 26.8 | 7.32
COc1cc(C)c(NC(=O)CN(C)C)cc1Nc1nc(Nc2cccc(F)c2C(N)=O)c2cc[nH]c2n1 | 28.9 | 7.3 | 16.9 | 1.18 | 3.96 | 0.9 | 3.29 | 1.13 | 10.8 | 2.12
Cn1cc(C=C2C(=O)Nc3cccnc32)c2ccccc21 | 12.8 | 19.5 | 65.3 | 9.02 | 47.1 | 5.86 | 20.2 | 12.4 | 58.7 | 12.5
CNC(=O)c1cncc(/C=C/c2c(Cl)cccc2Cl)c1 | 6.78 | 8.07 | 21.1 | 0.55 | 4.33 | 1.59 | 5.24 | 14.1 | 43 | 5.46
NS(=O)(=O)c1cccc(-c2ccc3c(NC(=O)C4CC4)n[nH]c3c2)c1 | 4.13 | 3.24 | 9.75 | 1.86 | 7.06 | -0.86 | 1.24 | 3.88 | 6.54 | 0.91
c1cnn2ncc(-c3ccnc(Nc4ccc5c(c4)OCCO5)n3)c2c1 | 26.9 | 16.1 | 51.5 | 6.44 | 40.6 | 16.9 | 74.7 | 23.3 | 61.7 | 18.4
O=C1NC(=O)C(N2CCc3ccccc32)=C1c1ccc(Cl)cc1 | 3.86 | 13.4 | 15.4 | 3.39 | 6.57 | 10.4 | 7.21 | 3.93 | 6.68 | 
COc1ccc2cc(-c3c(-c4ccncc4)nc(-c4ccc([S+](C)[O-])cc4)n3C)ccc2c1 (centres undefined) | 3.4 | 2.55 | 10 | 2.12 | 4.78 | 3.93 | 2.95 | -1.44 | 3.24 | 2.46
NCc1ccc(-c2nc(-c3ccc(Cl)c(O)c3)c(-c3ccncc3)[nH]2)cc1 | 2.08 | 6.86 | 25.6 | 6.11 | 31 | 2.74 | 2.2 | 5.6 | 25.9 | 7.07
CCn1c(-c2nonc2N)nc2c(C#CC(C)(C)O)nc(CN3CCCC3)cc21 | 4.26 | 7.83 | 13.1 | 3.09 | 5.71 | 2.75 | 0.39 | 2.19 | 6.46 | 3.33
COC(=O)Nc1nc2cc(Oc3cccc(NC(=O)Nc4cc(C(F)(F)F)ccc4F)c3)ccc2[nH]1 | 32.3 | 48.6 | 80.2 | 2.6 | 8.72 | 4.75 | 37.5 | 40.7 | 87.4 | 11.4
CN1CCC(C(=O)Nc2n[nH]c3nnc(-c4ccccc4)cc23)CC1 | 5.06 | 5.74 | 16.5 | 3.37 | 3.2 | 6.86 | 7.55 | 7.2 | 6.38 | 2.43
Cc1ccc(C(=O)NC2CCCCC2)cc1-c1ccc(C(=O)NCC2CC2)cc1 | 8.57 | 12.3 | 12.8 | 2.47 | 1.67 | 4.09 | -1.01 | 1.21 | 17.2 | 6.66
Nc1nc(-c2ccccn2)c(-c2ccc3ncccc3n2)s1 | 4.69 | 5.63 | 11.4 | 1.02 | 1.79 | 3.45 | 7.4 | -0.56 | -1.5 | 6.46
CN(C)c1cc2c(Nc3ccc4nc(Cc5ccccc5)[nH]c4c3)ncnc2cn1 | 0.22 | 9.58 | 24.4 | 4.07 | 5.67 | 5.35 | 6.9 | 5.97 | 22.8 | 5.76

SMILES | inhibition [1] [%] | inhibition [2] [%] | inhibition [3] [%] | inhibition [4] [%] | inhibition [5] [%] | inhibition [6] [%] | inhibition [7] [%] | inhibition [8] [%] | inhibition [9] [%] | inhibition [10] [%]
COc1cc(C=NNc2ncnc3c2cnn3-c2ccccc2)ccc1O | 43.8 | 28.2 | 78.2 | 24.6 | 79.5 | 13.7 | 39.1 | 15.1 | 68.9 | 18.1
CCn1c(-c2nonc2N)nc2ccncc21 | 1.96 | 8.83 | 7.48 | 0.54 | 1.96 | 2.72 | 1.31 | 2.31 | 3.59 | 0.36
CC(=O)Nc1cccc(C#Cc2cncnc2Nc2ccc(OCc3cccc(F)c3)c(Cl)c2)n1 | 2.93 | 2.49 | 8.73 | 1.14 | 2.21 | -0.15 | -0.14 | 3.24 | 1.4 | 6.88
CCn1c(-c2nonc2N)nc2cnc(Oc3cccc(NC(=O)c4ccc(OCCN5CCOCC5)cc4)c3)cc21 | -1.35 | 5.93 | 9.57 | 1.95 | 4.64 | 4.39 | 9.13 | 3.13 | 3.7 | 2.12
CCc1cccc(NC(=O)Nc2ccc(Oc3ccc4nc(NC(=O)OC)[nH]c4c3)cc2)c1 | 31.1 | 88.5 | 96.8 | 11.7 | 20.5 | 75.7 | 100 | 86.6 | 94.5 | 40.4
Nc1nc(-c2ccc3c(c2)C(=Cc2cc(Br)c(O)c(Br)c2)C(=O)N3)cs1 | 2.75 | 2.1 | 5.96 | 0.96 | 2.21 | 0.36 | -0.01 | 2.02 | 2.58 | 1.75
CCN1CCC(CC(=O)Nc2n[nH]c3nc(-c4cccs4)c(Br)cc23)CC1 | 6.39 | 1.61 | 5.44 | 1.12 | 6.22 | -1.25 | 3.53 | 2.04 | 4.21 | 4.9
Nc1ncnc2occ(-c3ccc(NC(=O)Nc4cc(C(F)(F)F)cc(C(F)(F)F)c4)cc3)c12 | 89.3 | 79.8 | 79.7 | 14.7 | 66.7 | 60.3 | 94.9 | 90.5 | 96 | 67.8
O=C1NC(=O)C(c2cccc(Cl)c2)=C1Nc1ccc(O)c(Cl)c1 | 2.41 | 6.23 | 15.1 | 4.44 | 6.47 | 1.04 | 1.36 | 2.63 | 9.34 | 0.85
CC1=C(C(=O)Nc2ccc3[nH]ncc3c2)C(c2ccc3ccccc3c2)CC(=O)N1 (centres undefined) | 5.45 | 8.08 | 14.6 | 2.86 | 5.83 | 3.54 | 5.01 | 5.52 | 7.45 | 2.15
COc1cc2ncn(-c3cc(OCc4ccccc4C(F)(F)F)c(C(N)=O)s3)c2cc1OC | 32.7 | 47.1 | 83.5 | 29.5 | 79.9 | 19.1 | 68 | 36.6 | 84.9 | 45
COc1ccc(COc2ccc(Cc3cnc(N)nc3N)cc2OC)cc1 | 9.52 | 10.9 | 15.7 | 0.95 | 1.88 | 2.62 | 1.3 | 2.4 | 5.93 | 8.68
CCn1c(-c2nonc2N)nc2cncc(C(=O)N3CCNCC3)c21 | 4.88 | 6.44 | 9.34 | 1.69 | 6.27 | 4.21 | 6.95 | 1.16 | 4.29 | 1.44
CCCN1CCC=C(c2ccc(Nc3nc(Nc4ccccc4C(N)=O)c4cc[nH]c4n3)c(C)c2)C1 | 20.5 | 9.67 | 40.6 | 2.55 | 24.2 | 4.99 | 9.94 | 5.63 | 28.7 | 8.75
Cc1nnc(-c2ccc(C)c(-c3ccc(C(=O)Nc4cccc(C#N)c4)cc3)c2)o1 | 2.91 | 7.61 | 15.8 | 0.78 | 2.5 | 3.31 | 6.79 | 3.46 | 5.28 | 6.49
CC(C)=Cc1cccc2c1/C(=N/Nc1ccc(S(N)(=O)=O)cc1)C(=O)N2 | 36.3 | 20.3 | 64.9 | 12.2 | 58.5 | 7.43 | 46.5 | 15 | 62.5 | 17.4
CCn1c(-c2nonc2N)nc2cncc(C(=O)N3CC[C@H](N)C3)c21 | 3.51 | 7.67 | 6.08 | 4.02 | 5.6 | 6.8 | 8.93 | 2.86 | 1.28 | 4.13
